SNCA viab count: counter-screen for SNCA expression inhibitors: cell viability; HEK-293-SNCA-luc viability, GF-AFC fluorescence, 24 h; Potency, µM (highest dose often 57.1 µM), for the others: top-dose activity change, negative = cytotoxicity, usual class: cytotoxic; 0.12% of 150,000 active; AID 1671193;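 also: potency is read from the fitted curve at half-maximal effect; 0% = DMSO-treated cells and -100% = medium-only wells without cells; nearly all actives have a fitted effect of over 30% in size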
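HEK-293-SNCA-luc cells (1500/well) plated 24 h, then exposed 24 h to a dilution series; GF-AFC added 30 min at 37C, fluorescence 405/540 nm; normalised to medium-only and DMSO wells, Hill fit.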
KDM5B inhibitor: blocks human KDM5B histone demethylase activity; KDM5B demethylase, FDH-coupled NADH fluorescence (FDH is formaldehyde dehydrogenase); Potency, µM (titrated, usually from 57.7 µM), hits mostly inhibitors; 2.6% of 220,000 active; also: potency is read from the fitted curve at half-maximal effect; 0% is about no effect; nearly all actives have a fitted effect of over 70% in size
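qHTS format, multiple compound concentrations. Buffer 50 mM HEPES pH 7.5/0.01% Tween-20; 200 nM KDM5BΔAP final; 10 min compound preincubation; substrate-mix levels 12.5 µM peptide, 25 µM α-KG, 0.25 mM NAD⁺; 30 min RT; ΔRFU.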
SNCA expr inh: SNCA gene expression inhibition; HEK-293 SNCA-luciferase knock-in, luminescence, 24 h; Potency, µM (top dose mostly 57.2 µM), for the others: top-dose activity change, negative = inhibition, usual class: inhibitors; 0.17% of 140,000 active;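 also: potency is read from the fitted curve at half-maximal effect; plate controls were DMSO cells for no effect and cell-free wells for full effect; nearly all actives have a fitted effect of over 45% in size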
IP6K1 inh: blocks human inositol hexakisphosphate kinase 1 | activity change, % (series mostly up to about 58 µM) | IP6K1 kinase, ADP-Glo luminescence, 2 h; active compounds read low | 0.81% of 140,000 active; in the data active = activity change below about -25%; also: % is scaled to controls: 0 for no effect and ±100 for the full control effect
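ADP-Glo luminescence measures ADP made by human IP6K1 during a 2 h RT reaction with ATP/IP6 (mix at 1.3 mM/130 uM); top library doses 57.5 and 19.1 uM final.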
* marks the source's active call; other numbers are inactive results; [ ] = another dose, or the depositor's remark. An excerpt weighted towards active compounds, which were near 3% of everything screened. Unless noted, calls follow the shape of the dose curve; as a rule, active = well fitted curve in the direction sought with a large enough effect; inconclusive = small, poorly fitted or top-dose-only effect, or another doubt; inactive = no such curve, though single readings can be large; an effect the other way counts as inactive or inconclusive.

`O=S(=O)(Nc1nc2ccccc2nc1Nc1ccccc1)c1ccc(Cl)s1` gave KDM5B inhibitor inactive.
For CCCc1noc(-c2ccn3c(CNC(=O)c4ccc5ccccc5n4)nnc3c2)n1 the results were SNCA viab count 3%, KDM5B inhibitor 13µM*, SNCA expr inh -13% and IP6K1 inh 7.
For O=C(CC1CCCCC1)NC(Cc1ccccc1)C(=O)N1CCN(c2ccccn2)CC1 (stereo not given) the results were SNCA viab count 2%, KDM5B inhibitor 22µM*, SNCA expr inh inconclusive and IP6K1 inh 5.
COc1ccc(-c2noc(-c3ccc(N4C[C@H]5CC[C@H]4C5)nc3)n2)cc1 was read as SNCA viab count -2%, KDM5B inhibitor 32µM*, SNCA expr inh 32% and IP6K1 inh 5.
CC(NC(=S)NNC(=O)CSCc1ccccc1)c1ccccc1 (stereo not given) was read as KDM5B inhibitor inactive.
`CCCc1nc(C(=O)NC2CCCc3nc(N(C)C)ncc32)cs1` (stereo not given) gave SNCA viab count -18%, KDM5B inhibitor 25µM*, SNCA expr inh 1% and IP6K1 inh -12.
For O=C(COc1ccccc1)N1CCC2(CC1)CN(c1ncccn1)CC2CO (stereo not given) the results were SNCA viab count -5%, KDM5B inhibitor 22µM*, SNCA expr inh -14% and IP6K1 inh 6.
`CC(C)c1ccc(C2=NN(c3ccccc3)C(=O)CC2)cc1` gave KDM5B inhibitor inactive.
`CC(C)c1noc(-c2cccn3c(CNC(=O)C(C)c4ccccc4)nnc23)n1` (stereo not given) gave SNCA viab count -5%, KDM5B inhibitor 14µM*, SNCA expr inh 7% and IP6K1 inh 14.
Screening CC(c1ccccc1)N1CCN(c2cccc(CN(C)[S+](C)(=O)[O-])c2F)CC1 (stereo not given) returned IP6K1 inh 23.
Screening Cc1ccc(-c2cc3c(=O)n(CCNC(=O)c4ccc5cc[nH]c5c4)ccn3n2)cc1C returned SNCA viab count -15%, KDM5B inhibitor 35µM*, SNCA expr inh 25% and IP6K1 inh -5.
For Cc1ccccc1C(=O)NC1CCN(c2nccc(Nc3ccccc3F)n2)CC1 the results were SNCA viab count inconclusive, SNCA expr inh 41% and IP6K1 inh 3.
For COc1cc(-c2cc(OC)c3c(C)oc(C)c3c(=O)c2)ccc1OC(=O)c1ccc(C)cc1 the results were SNCA viab count 6%, KDM5B inhibitor inconclusive, SNCA expr inh 14% and IP6K1 inh -21.
CN1Cc2c(cc(N3CCOCC3)nc2-c2cccc(C(F)(F)F)c2)C1=O was read as SNCA viab count 9%[87.6 µM], KDM5B inhibitor inactive, SNCA expr inh 5%[87.6 µM] and IP6K1 inh 11.
`CN(C)C[C@@H]1CN(c2ncccn2)C[C@H]1NC(=O)c1ccc(Cl)cc1` gave SNCA viab count 5%, KDM5B inhibitor 28µM*, SNCA expr inh inconclusive and IP6K1 inh 21.
For COc1ccccc1-c1cc2c(ccn2C)c(C(=O)NCc2cccnc2)n1 the results were SNCA viab count 6%[87.6 µM], KDM5B inhibitor inactive, SNCA expr inh 51%[87.6 µM] and IP6K1 inh 31.
Screening O=C(O)c1ccc2c(c1)n(Cc1ccc(F)cc1)c(=O)c1ccnn12 returned SNCA viab count 13%, KDM5B inhibitor 20µM*, SNCA expr inh 33% and IP6K1 inh -4.
O=S(=O)(c1ccccc1)N1CCN(Cc2cccc3cccnc23)CC1 was read as KDM5B inhibitor inactive.
`COCC(=O)NC[C@@H]1C=C(C)[C@H](CC(=O)N2CCN(c3ccccn3)CC2)C[C@H]1C(C)C` gave SNCA viab count -9%, KDM5B inhibitor 32µM*, SNCA expr inh -10% and IP6K1 inh 13.
O=C(Nc1ccccc1)c1cc2n(n1)CC(c1ccc3c(c1)OCO3)OC2 (stereo not given) was read as SNCA viab count -10%, KDM5B inhibitor inconclusive, SNCA expr inh 2% and IP6K1 inh 22.
O=C(NCc1nnc2ccc(-c3ccccc3)nn12)c1ccc[nH]c1=O was read as SNCA viab count 8%, KDM5B inhibitor 28µM*, SNCA expr inh 14% and IP6K1 inh 34.
Screening CC(O)CNc1nc2c(c(=O)n(Cc3ccccc3Cl)c(=O)n2C)n1C (stereo not given) returned KDM5B inhibitor inactive.
CC(C)Cc1noc(CN2CCC(c3nc4cc(Cl)ccc4o3)CC2)n1 was read as KDM5B inhibitor inactive.

From PubChem BioAssay
